Out of some 380,000 compounds screened, about 4,000 (1.1%) were called active. About 3% were inconclusive and are not listed. This is one part of a sample in which actives are shown more often than they occur. Values without a mark were called inactive. Calls come from the whole dose curve; as a rule, active = well fitted activation curve with a large enough effect; inconclusive = small, poorly fitted or top-dose-only effect; inactive = no such curve, though single readings can be large or run the other way.
Assay: qHTS Assay to Identify Small Molecule Activators of BRCA1 Expression; note: nearly all actives have a fitted effect of over 80% in size
Settings: MCF7-BRCA1-FFLuc reporter, luminescence, 48 h; series mostly up to 46.1 µM; activation: at the top concentration
Summary of the method: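 MCF7 cells carrying a BRCA1-firefly luciferase reporter (2000 cells/well, phenol-red free MEM) were attached for 2 h at 37 °C, then given compounds for 48 h. Luminescence was read 15 min after luciferase reagent; activity normalized to genistein (10 microM) and DMSO.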
Potency is the fitted concentration of half-maximal effect.

Point of comparison: `CCc1ccc(OCCCn2c(CCCNC(=O)C3CCCCC3)nc3ccccc32)cc1`, “activation” value 9.55%. Against it:
- COc1ccc(Cl)cc1N(C)C(=O)c1cc2c(=O)oc3ccc(C)cc3c2s1 — higher, 12.6%
- COc1ccc(NC(=O)c2cnc(Nc3ccc(C)c(Cl)c3)c3ccccc23)cc1OC — lower, -4.92%
- O=C1c2ccccc2C(=O)N1c1ccc(S(=O)(=O)N2CCOCC2)c2ccccc12 — lower, 1.74%
- COc1cccc(NC(=O)CSc2cc(=O)n(C)c3ccc(Cl)cc23)c1 — higher, 13.2%
- Cc1ccc(NC(=O)CN2C(=O)CC(C)Sc3ccccc32)c(C)c1 (stereo unspecified) — lower, -19.1%
- O=C(NC(Cc1c[nH]c2ccccc12)C(=O)N/N=C/c1ccc(Br)cc1)c1cccs1 (stereo unspecified) — lower, -83.7%
- C[C@H](NC(=O)c1ccccc1)C(=O)OCC(=O)c1c[nH]c2ccccc12 — lower, -34.3%
- CCOC(=O)c1cccc(NC(=O)c2cc(S(=O)(=O)N3CCCC(C)C3)cn2C)c1 (stereo unspecified) — lower, -55.3%
- O=C(CCn1c(=O)c2ccccc2n(Cc2ccc(Cl)cc2)c1=O)NCc1ccc2c(c1)OCO2 — lower, 6.66%
- CCCN(C(=O)Cn1cc(S(=O)(=O)N2CCN(c3ccccc3F)CC2)c2ccccc2c1=O)c1cccc(C)c1 — lower, -2.67%
- OC(c1ccccc1)(c1ccccc1)C1CCN(CCCOc2ccccc2)CC1 — lower, -6.13%
- CCOc1ccc(C(=O)CCN2CCOCC2)cc1 — lower, -34.5%
- CCc1cccc(NC(=O)Cn2nc(CC)n3c(cc4cc(C)ccc43)c2=O)c1 — lower, -10.7%
- COc1ccccc1C(=O)NCCn1cc(SCc2ccccc2Cl)c2ccccc21 — lower, -56.6%
- CCN(CC)C(=O)C1=C(C)N(Cc2ccc(OC)cc2)C(=O)C(CC(=O)NCc2ccco2)C1 (stereo unspecified) — lower, -12.6%
- O=C1N/C(=N\N=C\c2ccco2)SC1Cc1ccc(F)cc1 (stereo unspecified) — lower, -4.99%
- CN(Cc1ccccc1)c1ccc(/C=C/c2ccnc3ccccc23)cc1 — lower, -21.5%
- COc1ccccc1CNS(=O)(=O)c1cc(Br)cc2c1N(C(C)=O)C(C)C2 (stereo unspecified) — lower, -12.5%
- Cc1nc(N2CCOCC2)sc1C(=O)NN — lower, -106%
- Cc1cc(C)c2nc(N3CCC(C(=O)NCCN4CCOCC4)CC3)sc2c1 — higher, 32.9%
- CCc1nc2onc(C)c2c(=O)n1CC(=O)O — lower, 0.973%
- Cc1cc(C(=O)COc2ccc(Br)cc2F)c(C)n1C1CC1 — higher, 45.1%
- O=C(COc1ccccc1Cl)N1CCCCCCC1 — higher, 33.8%
- Cn1c(=O)c2c(-c3ccccc3Br)n(Cc3ccccc3)cc2n(C)c1=O — lower, -2.04%
- S=C(Nc1ccc2c(c1)OCO2)N1CCCC1 — higher, 56.2%
- CCc1ccccc1OCC(=O)Nc1ccc2c(c1)OCCO2 — higher, 94.9%
- S=C(NCc1ccco1)Nc1ccc2c(c1)OCCO2 — higher, 39.2%
- Cc1ccc(OCCCC(=O)Nc2ccc3c(c2)OCCO3)cc1 — higher, 22.6%
- COc1ccccc1-c1cc2nc(C)c(CCC(=O)NC3CCCCC3)c(C)n2n1 — lower, -4.32%
- COc1ccc(NC(=O)CSc2nnc(-c3nnn(-c4ccc(F)cc4)c3C)o2)cc1 — lower, 4.5%
- O=C(CS(=O)(=O)c1cccc2nsnc12)N1CCN(c2cccc(Cl)c2)CC1 — lower, -5.64%
- COc1ccc2[nH]c3c(c2c1)CCN(C(=O)CCC1CCCC1)C3c1ccc(F)cc1 (stereo unspecified) — lower, -14.9%
- Cc1ccc(Cl)cc1N1CCN(C(=O)CN2C(=O)COc3ccc(S(=O)(=O)N4CCOCC4)cc32)CC1 — lower, -21.5%
- O=C(c1cc(COc2cccc(C(F)(F)F)c2)on1)N1CCSCC1 — lower, -8.73%
- COc1ccc(OCc2cc(C(=O)N3CCCC3)no2)c2ccccc12 — higher, 64.4%
- CCN(CC)S(=O)(=O)c1ccc2c(c1)nc(CN(C)C(=O)Nc1ccc(Cl)cc1)n2C — lower, 2.05%
- Cc1cc(F)ccc1NS(=O)(=O)c1ccc(-n2cccn2)cc1 — lower, -23.9%
- Cn1cc([N+](=O)[O-])c(C(=O)Nc2ccc3c(c2)OCCO3)n1 — higher, 78.5%
- O=C(Nc1ccc2c(c1)OCCO2)C(C1CC1)N1CCC(Cc2ccccc2)CC1 (stereo unspecified) — lower, -7.79%
- COC(=O)c1c(NC(=O)CCCOc2ccccc2)sc2c1CCC(C)C2 (stereo unspecified) — higher, 13.8%
- CCN(CCCNC(=O)c1cc2cc3cc(OC)ccc3nc2s1)c1ccccc1 — lower, 8.15%
- Cc1cc(NC(=O)CC(C)C)cc(-c2nc3ncccc3o2)c1O — lower, -5.81%
- Fc1cccc(Cc2c(-c3ccc(Cl)cc3)nc3ccc(Cl)cn23)c1 — higher, 18%
- Cc1ccc(Cc2c(-c3ccco3)nc3ccc(Cl)cn23)cc1 — lower, -32%
- CC1(C)CC(=O)c2cc(C(=O)NCc3ccccc3)c(=O)[nH]c2C1 — lower, 0%
- Cc1ccc(C)c(NC(=O)c2ccc(OC(=O)c3ccco3)cc2)c1 — higher, 46.3%
- CC(=O)c1ccc(NC(=O)c2cc(-c3cccs3)on2)cc1 — higher, 67.3%
- COC(=O)c1ccccc1NC(=O)Cn1c(=O)cc(C)c2c(C)nn(-c3cccc(Cl)c3C)c21 — lower, 4.63%
- O=C(COc1ccccc1)OCc1cc(=O)n2nc(-c3cccs3)sc2n1 — lower, 0%
- CCC(C(=O)Nc1cccc(Cl)c1C)n1nc(-c2ccc(C)cc2)ccc1=O (stereo unspecified) — lower, -24.6%
- CS(=O)(=O)c1ccc(C(=O)NNC(=O)c2cccs2)cc1 — lower, 1.26%
- NS(=O)(=O)c1ccc(NC(=S)NNC(=O)c2cccs2)cc1 — lower, 0%
- COc1cccc(N2CCN(S(=O)(=O)c3cc(Br)cc4c3N(C(=O)C3CC3)CC4)CC2)c1 — lower, 3.39%
- COc1ccccc1C(=O)OCc1cc(=O)n2nc(-c3cccs3)sc2n1 — lower, -16.9%
- O=C(c1cccs1)N1CCCC(c2nc(-c3ccc(F)cc3)no2)C1 (stereo unspecified) — higher, 78.6%
- Cc1ccc(-c2noc(-c3ccccc3C(=O)NCC3CCCO3)n2)cc1 (stereo unspecified) — higher, 10.2%
- CCCCNc1ccc(-c2nc(-c3ccncc3)no2)cc1[N+](=O)[O-] — lower, 8.14%
- O=C(NCc1cccnc1)c1nc(-c2cccs2)no1 — lower, -4.18%
- COc1ccc(-c2nc(C)c(CCNC(=O)c3ccc(C(F)(F)F)cc3)s2)cc1OC — lower, 8.95%
- COc1ccc(NC(=O)c2ccc3nc(C(C)C)oc3c2)cc1OC — higher, 43.9%
- COc1ccc(-n2c(=O)c3c(c4cc(OC)ccc4n3C)n(Cc3cccc(C)c3)c2=O)cc1 — lower, -15.1%
- CCc1nnc(NC(=O)C2CCCN2S(=O)(=O)c2ccccc2)s1 (stereo unspecified) — lower, 1.72%
- CCOC(=O)c1c(NC(=O)C2CC=CCC2C(=O)O)sc(C)c1CC (stereo unspecified) — lower, 3.34%
- CCc1nnc(NC(=O)CCC(=O)NCc2ccccc2OC)s1 — lower, 0.553%
- CCOC(=O)CSc1nnc(CNC(=O)c2cccs2)n1-c1ccccc1 — lower, -17.3%
- CCS(=O)(=O)N1CCc2cc(C(=O)N3CCN(c4ccccc4OC)CC3)ccc21 — lower, -1.91%
- Cc1nc2ccc(NC(=O)C3CCCCC3)cc2s1 — higher, 22.7%
- Cc1nc(NC(=O)C23CCC(C)(C(=O)O2)C3(C)C)sc1C (stereo unspecified) — lower, 0.809%
- CC(C)(C(=O)NO)c1ccccc1 — higher, 28.4%
- C/C(=N\NC(=O)c1cccnc1)c1ccc(-n2ccnc2)cc1 — higher, 14.6%
- C/C(=N\NC(=O)c1cccc([N+](=O)[O-])c1)c1cccnc1 — lower, -22.5%
- OCCNc1ncnc2oc(-c3ccco3)c(-c3ccco3)c12 — lower, -32.8%
- Cc1oc2ncnc(N3CCCCC3)c2c1C(=O)N1CCN(c2cccc(Cl)c2)CC1 — lower, -29.6%
- COC(=O)c1ccccc1NS(=O)(=O)c1ccc2c(c1)CCCN2C(C)=O — lower, 3.64%
- CC(C)CC(=O)NC(=S)NNC(=O)c1cccc([N+](=O)[O-])c1 — lower, -31.6%
- CC(C)CC(=O)NC(=S)Nc1ccc(F)cc1F — higher, 46.9%
- CCc1ccccc1NC(=O)Cc1ccc(NC(=O)N2CCCCc3ccccc32)cc1 — lower, 0%
- CCCCN(C)S(=O)(=O)c1ccc(C(=O)Nc2sc3c(c2C(N)=O)CC(C)(C)NC3(C)C)cc1 — lower, -0.616%
- CN(C(=O)C1CCOC1)c1nnc(-c2cccnc2)s1 (stereo unspecified) — lower, -2.74%
- CCC(C)(C)NC(=O)C(c1ccccn1)N(C(=O)c1csnn1)c1ccccc1 (stereo unspecified) — lower, -9.03%
- Brc1cccc[n+]1Cc1cccc(C[n+]2ccccc2Br)c1 — lower, 9%
- Cc1cc(C)cc(NC(=O)CCS(=O)(=O)c2cc3c4c(c2)CCN4C(=O)CC3)c1 — lower, 6.06%
- COc1ccc2c(c1OC)C(=O)N(c1ncn[nH]1)C2 — lower, 3.12%

With `O=C(N/N=C/c1c[nH]c2ccccc12)c1ccccc1O` the Potency was 8.91 µM (active).
For `c1ccc(-c2ccc(OCCN3CCOCC3)cc2)cc1`, the Potency was 11.2 µM (active).
With `COc1ccc(CN2C(=O)C(C)S/C2=N/N=C/c2ccco2)cc1` (stereo unspecified) the Potency was 11.2 µM (active).
With `Fc1cc(F)c2nc(N3CCOCC3)sc2c1` the Potency was 12.6 µM (active).
With `Cc1cc(C(=O)COc2ccccc2Cl)c(C)n1C1CC1` the Potency was 12.6 µM (active).
For `S=C(Nc1cccc(Cl)c1)Nc1ccc2c(c1)OCCO2`, the Potency was 11.2 µM (active).
For `CCCCC(=O)Nc1ccc2c(c1)OCCO2`, the Potency was 7.08 µM (active).
In the case of `COc1cccc(OCc2cc(C(=O)N3CCN(C(=O)c4ccco4)CC3)no2)c1`, the Potency was 11.2 µM (active).
For `Nc1c(C(=O)Nc2ccc3c(c2)OCCO3)nnn1Cc1ccccc1`, the Potency was 4.47 µM (active).
With `Cc1ccc(-c2nc3ccc(Cl)cn3c2Cc2ccccc2)cc1` the Potency was 10 µM (active).
In the case of `Cc1ccc(O)c(NC(=O)c2cc(-c3ccco3)on2)c1`, the Potency was 5.62 µM (active).
With `Nc1ccc(N=Nc2ccccc2Cl)c(N)n1` the Potency was 3.55 µM (active).
In the case of `O=C(Nc1ccccc1)c1ccc(NC(=O)c2cccs2)cc1`, the Potency was 7.94 µM (active).
For `c1csc(-c2nc(-c3ccncc3)no2)c1`, the Potency was 4.47 µM (active).
In the case of `Cc1ccc(-c2nc(-c3ccncc3)no2)c(C)c1`, the Potency was 5.01 µM (active).
In the case of `CCc1nnc(NC(=O)c2cccs2)s1`, the Potency was 12.6 µM (active).
With `CCc1c(C)sc(NC(=O)c2cccs2)c1C(N)=O` the Potency was 3.55 µM (active).
With `Cc1nc(NC(=O)C2CCCCC2)sc1C` the Potency was 12.6 µM (active).
With `C/C(=N\NC(=O)c1ccc2ccccc2c1)c1cccnc1` the Potency was 10 µM (active).
For `CC(=O)c1ccc(NC(=S)NC(=O)CC(C)C)cc1`, the Potency was 7.94 µM (active).
In the case of `CN(C(=O)c1ccccn1)c1nnc(-c2ccccn2)s1`, the Potency was 11.2 µM (active).
With `COc1ccc2c(c1OC)C(=O)N(c1ccc(O)cc1)C2` the Potency was 4.47 µM (active).

Reference: PubChem BioAssay AID624202 (National Center for Advancing Translational Sciences (NCATS), 2012)
